Bioassay records (PubChem)
This is a sample that favours compounds with a hit; in the whole collection about 4.7% have one here.
Pemphigus Ab inh: blocks pemphigus antibody binding to human desmoglein-3; DSG3-coupled beads, scFv-anti-DSG3-GFP binding, flow cytometry; hits give low values; binding (percent of control), % at 10 µM; 310,000 tested, 0.48% active;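 active means binding more than 3 SD below its plate's average and above zero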;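 further: hits lower antibody fragment binding to DSG3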
proKLK7 act: activates the human kallikrein-7 zymogen; activation, % at 7 µM; 370,000 tested, 0.9% active; purified proKLK7, EDANS-DABCYL substrate fluorescence; 100% is mature enzyme control, 0% vehicle; P49862;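 active means activation above the mean of all tested compounds plus 3 SD, computed per campaign excluding outliers beyond control limits, cut at about 13% in these data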
Target sequence (P49862 whole entry, looked up): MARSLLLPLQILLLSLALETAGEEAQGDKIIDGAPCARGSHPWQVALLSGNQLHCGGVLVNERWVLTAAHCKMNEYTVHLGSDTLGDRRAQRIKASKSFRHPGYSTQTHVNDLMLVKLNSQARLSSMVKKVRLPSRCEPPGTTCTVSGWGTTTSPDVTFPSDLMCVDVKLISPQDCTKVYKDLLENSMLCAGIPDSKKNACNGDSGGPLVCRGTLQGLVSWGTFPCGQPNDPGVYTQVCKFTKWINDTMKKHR
ADAM10 inh: inhibits human ADAM10 | O14672 | AID 720582 | 370,000 tested, 0.62% active | recombinant ADAM10, EDANS/DABCYL FRET peptide cleavage, 3 h | inhibition, % at 7 µM;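 active means inhibition above a per-campaign cutoff equal to the mean of compounds falling between control-based bounds plus 3 SD, cut at about 20% in these data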;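 further: 0% = DMSO wells while the 100% control is not disclosed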
MPTP inh: blocks calcium-induced mitochondrial swelling. isolated mouse mitochondria, Ca2+ swelling absorbance, 30 min. inhibition, % at 10 µM. 360,000 tested, 1.4% active. AID 602449;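 active means inhibition of 50% or more, scaled per plate between neutral and stimulator controls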;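 further: 0% = DMSO wells given calcium and 100% = 1 mM EGTA wells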
ADAM17 inh: inhibitors of human ADAM17 | P78536 | recombinant ADAM17, EDANS/DABCYL FRET peptide cleavage | inhibition, % at 6.95 µM | 370,000 tested, 0.83% active | AID 720648;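 active means inhibition above the mean of compounds lying between control limits plus 3 SD, set per campaign, cut at about 8.5% in these data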;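 further: 0% = DMSO-only wells as the low control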
rCAG binder: molecules binding r(CAG) RNA repeats; r(CAG) RNA repeat, TO-PRO-1 dye displacement fluorescence; inhibition, % at 3 µM; 370,000 tested, 1.3% active; AID 651821;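 active means inhibition above the plate cutoff, the mean of all test compounds on that plate plus 3 SD, cut at about 35% in these data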;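 further: 0% = DMSO alone and 100% = 100 µM mitoxantrone as full dye displacement; higher means more dye released from RNA so lower well fluorescence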
ADAM10 confirm: human ADAM10 inhibition, confirmation | 2,100 tested, 1% active | AID 743208 | shares compounds with ADAM10 inh | inhibition, % at 6.95 µM | ADAM10 QFRET peptide cleavage, EDANS fluorescence;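 active means inhibition above about 20% chosen separately for each screening run, limit read from the data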;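 further: 0% = DMSO wells and 100% = marimastat wells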
ADAM17 ctr: ADAM17 inhibition, counter-screen for ADAM10 exosite hits; shares compounds with ADAM10 inh; ADAM17 QFRET peptide cleavage, EDANS fluorescence; inhibition, % at 6.95 µM; 2,100 tested, 0.5% active; AID 743214;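 active means mean triplicate inhibition above the solvent-only control wells' mean plus 3 SD, cut at about 12% in these data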;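 further: 0% = DMSO wells and 100% = marimastat wells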
ADAM10 ctr: ADAM10 inhibition, counter-screen for ADAM17 exosite hits; inhibition, % at 6.95 µM; recombinant ADAM10, EDANS/DABCYL FRET peptide cleavage, 3 h; AID 743256; shares compounds with ADAM17 inh; 2,900 tested, 47% active;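 active means mean inhibition over the triplicate runs exceeds the activity threshold set in the earlier primary screen, cut at about 20% in these data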;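 further: 0% = DMSO wells and 100% = marimastat wells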
ADAM17 confirm: human ADAM17 inhibition, confirmation; shares compounds with ADAM17 inh; recombinant ADAM17, EDANS/DABCYL QFRET peptide cleavage; inhibition, % at 6.95 µM; 2,900 tested, 65% active; AID 743257;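 active means mean inhibition across replicates above the hit cutoff set in the primary screen, cut at about 8.5% in these data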;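 further: 0% = DMSO wells and 100% = marimastat wells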
Numbers without * were called inactive; i = inactive; · = no result shown.

SMILES | Pemphigus Ab inh | proKLK7 act | ADAM10 inh | MPTP inh | ADAM17 inh | rCAG binder | ADAM10 confirm | ADAM17 ctr | ADAM10 ctr | ADAM17 confirm
COC(=O)[C@]12C[C@H](CC(=O)NCCC(C)C)C(=O)N(CCC3=CCCCC3)C1=C[C@H](COCc1ccccc1)O[C@@H]2C | · | 1 | 2 | · | -2 | 1 | · | · | · | ·
CCCCN(C)C(=O)c1cc2cc3ccc(OC)cc3nc2o1 | 137 | 12 | i | -1 | i | -5 | · | · | · | ·
COC(=O)C1=C(C)N(C)C(=NCc2ccccc2C(F)(F)F)NC1CCc1ccccc1 (stereo not given) | · | 0 | -8 | · | -4 | 5 | · | · | · | ·
c1csc(-c2nnc(SCc3cccc4ccccc34)o2)c1 | · | 1 | 13 | · | 2 | 4 | · | · | · | ·
CC1=CC(C)C(=O)N(CCN2CCOCC2)C(C)=C1 (stereo not given) | 104 | 0 | 9 | 0 | -1 | 3 | · | · | · | ·
CCOc1cc(NC(=O)C2CCCCC2)c(OCC)cc1NC(=O)c1ccccn1 | 93 | 1 | -2 | 2 | 3 | -1 | · | · | · | ·
CCCCCCCCCCSc1n[nH]c(N)n1 | 98 | 0 | 45* | 10 | 19* | 4 | 2 | 1 | 18 | 10*
COc1ccc(C2C3C(=O)N(Cc4ccccc4)C(=O)C3ON2c2ccccc2)c(OC)c1OC (stereo not given) | 102 | 0 | 21* | 1 | 11* | 1 | 7 | 2 | 32* | 17*
COc1cccc(Nc2ncccc2C(=O)Nc2ccccc2)c1 | 100 | 0 | 29* | 8 | 19* | 15 | 2 | 1 | 11 | 8
O=C(Nc1ccc(Nc2ccccc2)cc1)C(Cl)(Cl)Cl | 100 | 1 | 26* | 0 | 9.8* | 4 | 5 | 1 | 8 | 4
CCCS(=O)(=O)c1c(S(=O)(=O)CCC)c2c(N)cccn2c1C(=O)OC | 105 | -2 | -11 | 1 | -7 | 24 | · | · | · | ·
CS(=O)(=O)NNC(=O)C1Cc2c(ccc3ccccc23)O1 (stereo not given) | 93 | 1 | 2 | 0 | 1 | 2 | · | · | · | ·
COc1cccc2c3cccc(OC)c3c3[nH]cnc3c12 | · | 0 | -140 | -1 | -38 | 9 | · | · | · | ·
CCOC(=O)N[C@@H](CC(C)C)C(=O)N1CCC[C@H]1C(=O)NCc1ccccc1 | · | 0 | 2 | · | 2 | -1 | · | · | · | ·
CCn1c(CNc2nc(-c3ccccc3)cs2)nnc1SCC(=O)NCc1ccccc1 | 107 | 1 | 20* | 2 | 11* | 4 | 2 | 0 | 10 | 13*
CCCCCCCCOC(=O)C1=C(C)Nc2nnnn2C1c1cccs1 (stereo not given) | · | 1 | 20* | 20 | 10* | 0 | 8 | 3 | 21* | 8
Cc1cccc(NS(=O)(=O)c2cc(C(=O)NCCC3=CCCCC3)ccc2Cl)c1 | 104 | 0 | 21* | 30 | 8.7* | 6 | 6 | 2 | 21* | 12*
COc1ccc2cc3cc(C(=O)NCc4ccc5c(c4)OCO5)oc3nc2c1 | 99 | -66 | -319 | -3 | -103 | 4 | · | · | · | ·
COc1cc(NCc2ccccc2)c2ncn(Cc3ccccc3)c2c1 | 112 | 0 | 15 | 0 | 12* | -1 | · | · | 14 | 7
CS(=O)(=O)c1ccc2nc(NC(=O)c3cccc([N+](=O)[O-])c3)sc2c1 | 111 | 1 | -10 | 2 | -3 | 19 | · | · | · | ·
O=C(O)C=Cc1c[nH]c2nccnc12 | 109 | 0 | -15 | -1 | -4 | 0 | · | · | · | ·
CCOC(=O)[C@H]1[C@H]2COc3ccc(Cl)cc3[C@@H]2N2C(=O)c3cc(Cl)ccc3NC(=O)[C@@]12C | 112 | 0 | 16 | -1 | 8 | 5 | · | · | · | ·
COC(=O)[C@]12C[C@H](CC(=O)N3CCCCC3)C(=O)N(Cc3ccccc3)C1=C[C@H](COCc1ccccc1)O[C@@H]2C | · | 1 | 3 | · | -2 | 0 | · | · | · | ·
COC(=O)C[C@H]1CC[C@@H]2[C@H](COc3ccc(NC(=O)c4cnccn4)cc3C(=O)N2C)O1 | · | 1 | 0 | · | -1 | 1 | · | · | · | ·
Cc1ccc(SCCNC(=O)c2ccc(C)c(S(=O)(=O)Nc3cccc(C)c3)c2)cc1 | 109 | 0 | 27* | 17 | 12* | 10 | 7 | 3 | 30* | 17*
SMILES | Pemphigus Ab inh | proKLK7 act | ADAM10 inh | MPTP inh | ADAM17 inh | rCAG binder | ADAM10 confirm | ADAM17 ctr | ADAM10 ctr | ADAM17 confirm
COc1ccc(O)c(-c2cc(-c3ccccc3Cl)[nH]n2)c1 | 122 | 0 | 14 | 5 | 3 | 12 | · | · | · | ·
Cc1ccc2c(c1)-n1c(nc3cc(C)ccc3c1=O)C(Cc1ccccc1)NC2=O (stereo not given) | · | 1 | 21* | · | 17* | 5 | 6 | 2 | 7 | 6
COc1ccc(N=C2SC(CC(=O)Nc3cccc(Cl)c3)C(=O)N2Cc2ccco2)cc1 (stereo not given) | 102 | 0 | 21* | 5 | 14* | 10 | 9 | 3 | 23* | 16*
CC(C)C[C@H](NC(=O)c1nc[nH]c1C(=O)NCC(=O)OCc1ccccc1)C(=O)OCc1ccccc1 | 101 | 0 | 45* | 1 | 24* | 6 | 6 | 2 | 36* | 21*
COC(=O)c1cc(NC(=O)CN(c2cccc(OC)c2)S(=O)(=O)c2ccccc2)ccc1Cl | 99 | 0 | 24* | 25 | 12* | 13 | 6 | 4 | 34* | 17*
C=C(C)CSc1nnc(-c2cc(-c3ccc(OC)cc3)n[nH]2)n1N | · | 0 | -4 | · | 0 | 0 | · | · | · | ·
O=C(COCc1ccccc1)N1CCC(Oc2cccnc2)CC1 | · | 0 | -4 | · | -3 | 1 | · | · | · | ·
